Measurements as given in the supplement of paper PMC11417369.
± gives the standard deviation of the averaged measurements. The full ranking holds about 25,000 sequences; the median of “ln(normalized median fluorescence intensity)” is about 8.6, and the highest 2% start at about 10. This is one part of a sample in which the highest values are shown more often than they occur.

tested on: PfAP2-EXP AP2 domain (GST-tagged); assay: gcPBM binding intensity (ln(normalized median fluorescence intensity)); higher = stronger DNA binding
Method in brief: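 For binding intensity, the highest Masliner-normalised natural-log median intensity across replicate spots of either probe orientation was taken. Protein bound to the array was stained with Alexa488 anti-GST antibody and scanned at 488 nm. The protein, GST-tagged P. falciparum DNA-binding domains from E. coli at about 25 μg on average, had been applied for 1 h to an Agilent 4 × 180k array of primer-extended double-stranded 36-bp intergenic genomic probes and negative controls.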

Row | Sequence | gcPBM binding intensity (ln)
1 | TAAATACATAAATACACACACATATATTATATATAT [CACACA_site4310] | 8.62 ± 0.14
2 | CCACACTTAAAATACACACACACCAAAAAAAAAAAA [CACACA_site2709] | 8.43 ± 0.37
3 | TTTTTTTTTTTTTAAACATGCAAAATATATAATTTT [TGCATGCA_site633] | 8.46 ± 0.36
4 | ACTACATAATATTTACGTACCTAAAAAATTCTTATA [XGTACX_site509] | 8.51 ± 0.33
5 | TACACAAGCGGACACACACACATATATATATATATA [CACACA_site4832] | 10.3 ± 0.13
6 | ATATATATATATATATGTACATATGTTAATCTGCAT [XGTACX_site1068] | 10.2 ± 0.31
7 | ATATATATATTAAATACACACATTTTTGATTAGGTT [CACACA_site3119] | 9.405 ± 0.078
8 | CTTTTCTATTTTTTCGTGCACTATAAATATTTTAAT | 9.6 ± 0.23
9 | TTAAGATCCTAAAAAACACACAATTGTGAATAATAA [CACACA_site3872] | 8.69 ± 0.53
10 | ACCGGTGGAACGTTTTGTACATATATAATAATATAT [XGTACX_site2143] | 8.62 ± 0.5
11 | TTTTGTTCTAATATGGGAACATAAATATTAAATATA [CACACA_negctrl_site1787] | 8.22 ± 0.45
12 | TAGTTGTGAGTTACATGTACATGTATTTATTTTTTA [XGTACX_site7088] | 8.88 ± 0.47
13 | AAAAAAAAAAAAAAAGTGCATATATAAATATTGTAT [GTGCAC_site9459] | 8.62 ± 0.3
14 | TTTTTTTTTTTTTTTTTTTTTTTTTTTTTTTGGGGG [CACACA_negctrl_site1570] | 9.13 ± 0.49
15 | ATTTTAGGAAAAAAAAGTACATATAATTTTTTATAT [XGTACX_site6954] | 8.19 ± 0.31
16 | TATATATATATATACACACACACAAAAAAAAAAAAA [CACACA_site1505] | 10.2 ± 0.21
17 | AAAAAAAAAAAAAACACACACACACCCAAATATATA [CACACA_site1169] | 8.71 ± 0.3
18 | AAATTAATAAGTCACACACACATATATAATATATAT [CACACA_site799] | 8.54 ± 0.36
19 | AAAAAAAAAAAACATACACACATACATACAGATATA [CACACA_site4681] | 8.5 ± 0.64
20 | AACACATACAGATATGCACACATTTTATTCCATTAT [CACACA_site5565] | 8.84 ± 0.34
21 | TATATTATATTTTTATGTACATATATGTTTTTTTTT [XGTACX_site8239] | 8.52 ± 0.092
22 | AATTATATTTGAAATACACACATAAAAACCATATAG [CACACA_site7598] | 8.89 ± 0.51
23 | GTTAATATTTTTGGGGGTACTTAAAAAAAAAAAAAA [XGTACX_site1477] | 9.35 ± 0.26

Row | Sequence | gcPBM binding intensity (ln)
24 | AGTGTATATAGAAACATACACACATATTAATTTTAC [CACACA_site3127] | 8.3 ± 0.28
25 | GTATTTTTTTTAATATGTACATATAAAATATTTTAT [XGTACX_site8329] | 8.96 ± 0.31
26 | ATATATATATATATATGTACATACATACATAGAACT [XGTACX_site2214] | 10.4 ± 0.3
27 | CATATATAAATATATACACACATACATACATACATA [CACACA_site5988] | 8.73 ± 0.3
28 | ATATTTTATTTATATACACACACATATATATATTAT [CACACA_site8177] | 8.79 ± 0.47
29 | CCTAAATAAATGGACACACACATATTTATATTTATA [CACACA_site6789] | 8.46 ± 0.45
30 | TATATATACATATACACACACACACCCATATATATA [CACACA_site2246] | 8.84 ± 0.39
31 | ATACTTTTAAATTGATGTACTTTATTTATAAGGTGA [XGTACX_site6746] | 8.38 ± 0.38
32 | AAATAAAAAGGGTGCACACAAAAATATATATATATA [CACACA_site1728] | 10.5 ± 0.6
33 | TTTTCTTTTAAACATATATATATATATATATATATA [XGTACX_negctrl_site559] | 10.4 ± 0.23
34 | TAAAAAATAAATATATGTACATATTTATTTTTTTTT [XGTACX_site850] | 8.21 ± 0.35
35 | AATACACAAATATATTGTACATATATATATATATAT [XGTACX_site2440] | 9.85 ± 0.34
36 | ACATTTATTTTGAATGGTACACTATTATTATGAAAT [XGTACX_site4384] | 8.36 ± 0.38
37 | TCTGTGTTTTTGGGTACACACAAATAGCTTGTATAT [CACACA_site4002] | 8.72 ± 0.19
38 | ACATATATATAATATATATATCATCATATTTTCTTA [CACACA_negctrl_site853] | 8.27 ± 0.39
39 | TTTTTTTTTTTTTACACACCCAAATCACATACATAT [CACACA_site6089] | 8.59 ± 0.44
40 | ATATACAGAAAAAATTAAAATAAATATGCAAAACAA [CACACA_negctrl_site704] | 8.86 ± 0.32
41 | CATATACACGAACACACACACATATATATATATATA [CACACA_site4437] | 10.3 ± 0.39
42 | TCATGGAATATTTAAAGTACAAAAAGTGTTCTTTAC [XGTACX_site715] | 8.21 ± 0.3
43 | TATATATATATATATATATATATTTTTATTATATAT [XGTACX_negctrl_site89] | 10.2 ± 0.52
44 | TAAGTTCCCTTTGAATGTACATATAATGAAAAGAAA [XGTACX_site826] | 8.76 ± 0.37
45 | TCCATATTTGTTCACACACACACATATTTATATATA [CACACA_site3570] | 8.84 ± 0.42
46 | AATAAAATATAAACATTATATATATATATATATATA [GTGCAC_negctrl_site58] | 10.3 ± 0.38

Row | Sequence | gcPBM binding intensity (ln)
47 | AATGTATATATGTAATGTACATATGTAATGTATATA [XGTACX_site6509] | 8.62 ± 0.46
48 | TATTTTAAAAAAAAAAGTACACATAATATATATAAC [XGTACX_site5416] | 8.64 ± 0.26
49 | ATTTGTATATATTAATGTACACACATGCGTATGTTC [XGTACX_site7579] | 8.73 ± 0.41
50 | AATGAATAATTATTTTGTACATAATATTATATTTAT [XGTACX_site5350] | 8.34 ± 0.36
51 | TGAAGAATATTTTTCACACATATATATATATATATA [CACACA_site6080] | 10.2 ± 0.38
52 | AAAAAAAAAAGAAAAAGTACATACATACATATATAT [XGTACX_site6405] | 8.46 ± 0.36
53 | ATGAATATATATATTTGTACATATGTATATATATAT [XGTACX_site7527] | 9.71 ± 0.15
54 | AGGTAGTTCTGTATCACACACATATAAATATAAATA [CACACA_site7110] | 8.48 ± 0.4
55 | CCCCCCCACAGACACACACACATACATACCACATAT [CACACA_site2306] | 10.3 ± 0.014
56 | ATAAAATCAAAATATACACACAAGGGGGAAAATCAA [CACACA_site2809] | 8.96 ± 0.42
57 | AAAATATATTCAACTTGTACATATATATATATATAT [XGTACX_site7629] | 10.3 ± 0.13
58 | CAAGTAGATATTATACGTACATATATATATATATAT [XGTACX_site8349] | 10.2 ± 0.32
59 | ATATTAAGAATGTATACATGCATATATATATAGTAC [TGCATGCA_site219] | 9.17 ± 0.42
60 | TTTTTAATAATCTCTCAAAATGTTCTTATATTTTAC [CACACA_negctrl_site1691] | 8.11 ± 0.26
61 | TTTTAAAGCATATCATATAAAGAACATGACATAGGA [CACACA_negctrl_site630] | 8.61 ± 0.33
62 | AAGAAAAAAAAAAAAACACACATATATATATATATA [CACACA_site2027] | 10.2 ± 0.13
63 | ACAAAAAAATAAAATATATATATATATATAATATAT [CACACA_negctrl_site805] | 8.58 ± 0.16
64 | TTTTAAACAGGACACACACACATATAGATTTATATA [CACACA_site6560] | 8.69 ± 0.4
65 | TAATATTAATCCTAGTGTACATTAATTTATATGTAT [XGTACX_site3583] | 8.51 ± 0.45
66 | TATAAATATACACCCACACACATATATAAATAAATA [CACACA_site7717] | 8.93 ± 0.79
67 | AATATATAAACACGTACACACACATATATGTATATA [CACACA_site9168] | 8.73 ± 0.43
68 | AAGTACCATATAGGCACACATATATATATATATATA [CACACA_site3282] | 10.2 ± 0.34
69 | AAAGTAAAAGAAAGCACACACACATGGATTTATGTA [CACACA_site5997] | 8.53 ± 0.49

Row | Sequence | gcPBM binding intensity (ln)
70 | TAATAAATAGGACACACACACATATATATATATTAT [CACACA_site4891] | 8.87 ± 0.52
71 | ATACATATATAAATACGTACATATATAATTATATAT [XGTACX_site8178] | 8.55 ± 0.3
72 | ATATATATATATGATACATGCATATATTTTTTCTTC [TGCATGCA_site216] | 9.99 ± 0.13
73 | CAAACAATTAAACAAACACACATATACAAGTATATA [CACACA_site8639] | 8.38 ± 0.36
74 | AGGTGCAAAAATAAAACATGCAAAAATAAAAATGAA [TGCATGCA_site502] | 9.15 ± 0.44
75 | TGATATTATATATATACACACATGTATGTATTTATA [CACACA_site4874] | 8.32 ± 0.42
76 | AAAAAATATATATGCACACACAAAAAAACAAATTAA [CACACA_site1278] | 8.78 ± 0.38
77 | ATATATATATATATATGTACATATTATTAATAATAT [XGTACX_site6667] | 10.2 ± 0.35
78 | ATGTACTATAGGCACACACACTCACATATATATATA [CACACA_site5745] | 9.96 ± 0.22
79 | TCATTTTATTTTTTCACACACACATATATATATATA [CACACA_site3333] | 10.1 ± 0.33
80 | TTATACACCTTTCATTGTACATATAATTTATATTCT [XGTACX_site8685] | 8.95 ± 0.33
81 | TTTGAAATAAGCAAATGTACATTATTATTAAATATA [XGTACX_site6158] | 8.38 ± 0.32
82 | ATAAAAAAAAAAAATACACACATATATATATATATA [CACACA_site1709] | 10.1 ± 0.26
83 | AAAATTGTTATTTTATGTACTTATATTTATTTATTT [XGTACX_site3478] | 8.53 ± 0.27
84 | TTTTTTTTTTTTTTTTGTACATAAATTTTTATTAGA [XGTACX_site6409] | 8.17 ± 0.35
85 | TATATAATTATAAGAACACACATATATATATATATA [CACACA_site2472] | 10.2 ± 0.2
86 | TATATTAATAATAAGTGTACATATATATATATTTTT [XGTACX_site288] | 8.36 ± 0.3
87 | TTTTTTTTTATATTTAGTACATATATATTATTATAT [XGTACX_site3334] | 8.39 ± 0.31
88 | AAAAGATAATTATGCACACACACACCCCCACCCAAC [CACACA_site2570] | 10.67 ± 0.099
89 | TTTTATATATTATATACACACATATATATATATATA [CACACA_site2999] | 10.2 ± 0.32
90 | TTTATAAAAATGAACACACACATATATATATATATA [CACACA_site3493] | 10.4 ± 0.3
91 | ACACATAATATGTGTAGTACTTTTTCTTTAACATTA [XGTACX_site1436] | 8.64 ± 0.36
